# Screening results: PubChem BioAssay, National Center for Advancing Translational Sciences (NCATS)
# SW480 rerep = A quantitative high throughput screen for small molecules that induce DNA re-replication in SW480 colon adenocarcinoma cells; SW480 DNA re-replication, Hoechst DNA content imaging, 48 h; Potency, µM (titrated, usually from 46.1 µM), without a hit: at the top dose re-replication activation, most hits filed as activators; hit rate 1.8% among 340,000; AID 624297, 2012; also: % of control where 0% means no effect; nearly all actives have a fitted effect of over 55% in size
#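 Treated cells incubate 48 hr (37 C, 5% CO2), are stained 40 min with Hoechst, and nuclear fluorescence is enumerated; a rise in nuclei with high DNA signal marks re-replication.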
# MCF10A rerep = A quantitative high throughput screen for small molecules that induce DNA re-replication in MCF 10a normal breast cells | MCF 10A DNA re-replication, Hoechst nuclear intensity, 48 h | Potency, µM (highest dose often 46.1 µM), for the others: at the highest dose activity, positive = re-replication, hits mostly activators | hit rate 2.9% among 350,000 | AID 624296, 2012; also: % of control where 0% means no effect; nearly all actives have a fitted effect of over 50% in size
# HT1080-NT tox = qHTS for induction of synthetic lethality in tumor cells producing 2HG: qHTS for the HT-1080-NT fibrosarcoma cell line | AID 686970, 2013 | HT-1080-NT fibrosarcoma viability, CellTiter-Glo ATP luminescence, 48 h | Potency, µM (top dose mostly 46.1 µM), without a hit: top-dose activity, negative = less viability, actives largely listed as cytotoxic | hit rate 1.6% among 360,000;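 also: NT is the 2HG producing partner of a matched IDH1 knockdown line; 0% = DMSO-treated cells and -100% = media-only wells without cells; nearly all actives have a fitted effect of over 55% in size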
#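 Viability by CellTiter-Glo luminescence after 48 h compound exposure at 37C of HT-1080-NT cells (750/well, RPMI, 5% FBS). % activity scaled between DMSO wells and medium-only wells, then curve-fitted and categorized by curve class.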
# KB-3-1 tox = qHTS assay for MDR1-selective chemotherapeutics: Primary screen using the parental adenocarcinoma cell KB-3-1; KB-3-1 viability, CellTiter-Glo ATP luminescence, 72 h; Potency, µM (titrated, usually from 46.1 µM), hits mostly cytotoxic; hit rate 1.4% among 400,000; AID 1347075, 2019; also: % is scaled to controls: 0 for no effect and ±100 for the full control effect; nearly all actives have a fitted effect of over 60% in size
#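 Here the drug-naive KB-3-1 line serves as comparator for MDR sub-line selectivity; cells received compound titrations, 72 h at 37 °C, then CellTiter-Glo readout.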
# HT1080 IDH1KD tx = qHTS for induction of synthetic lethality in tumor cells producing 2HG: qHTS for the HT-1080-IDH1KD cell line | HT-1080 IDH1 knockdown viability, ATP luminescence, 48 h | Potency, µM (top dose mostly 46.1 µM), for inactives: top-dose activity, negative = toxicity, hits mostly cytotoxic | hit rate 2% among 360,000 | AID 686971, 2013;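 also: 0% = DMSO wells and -100% = cell-free medium wells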
#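 Luminescent ATP read-out (CellTiter-Glo, 10 min at room temperature) after 48 h compound exposure at 37 °C gave viability of IDH1-knockdown HT-1080 cells. Activity was normalised to DMSO and cell-free wells, then fitted as concentration-response curves.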
# KB-V1 MDR tox = qHTS assay for MDR1-selective chemotherapeutics: Primary screen using the drug-selected MDR subline cells KB-V1; KB-V1 MDR cells viability, CellTiter-Glo, 72 h; Potency, µM (titrated, usually from 46.1 µM), hits mostly cytotoxic; hit rate 3.4% among 400,000; AID 1347076, 2019; also: % is scaled to controls: 0 for no effect and ±100 for the full control effect; nearly all actives have a fitted effect of over 60% in size
#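 KB-V1, DMEM (no phenol red) + 10% FBS; cpd pin-transferred, titration series; 72 h, 37 degrees C; CellTiter-Glo, luminescence. Data normalized, curve-fit.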
# The depositor's hits bear a star; i = inactive; ? = inconclusive; / = not tested or not shown; ! = not confirmed by another sample; [ ] = remark or other dose. Sampled rows, rich in hits. Any-hit rate of the full collection: about 8%. Calls follow the shape of the dose curve; as a rule, active = well fitted curve in the direction sought with a large enough effect; inconclusive = small, poorly fitted or top-dose-only effect, or another doubt; inactive = no such curve, though single readings can be large; an effect the other way counts as inactive or inconclusive. Potency is read from the fitted curve at half-maximal effect.
SMILES,SW480 rerep,MCF10A rerep,HT1080-NT tox,KB-3-1 tox,HT1080 IDH1KD tx,KB-V1 MDR tox
COc1ccc(Br)cc1C1SCC(=O)Nc2c1c(C)nn2-c1ccccc1C (configuration not stated),/,/,/,?,/,i
C[C@]12CCC(=O)C[C@@H]1CC[C@@H]1[C@@H]2CC[C@]2(C)[C@@H](O)CC[C@@H]12,-33.1%,-35.9%,?,i,8.4%,16.4µM*
[O]=[Cr](=[O])([OH])[O][Cr](=[O])(=[O])[OH],?,11.9µM*!,/,/,/,/
CCCCn1c(=O)c(C(=O)NCc2ccccc2OC)c(O)c2ccccc21,9.8%,10.8%,23.3%,23.1µM*,4.2%,?
COc1ccccc1OP(=O)(Nc1cccnc1)Oc1ccccc1OC,0.4%,?,?,?,?,9.2µM*
COC1=C(C)C(=O)C2=C(C1=O)C(CO)N1C(C#N)C3CC4C(C1C2N1CCOC41)N3C (configuration not stated),?,-1.9%,-17.2%,?,0.651µM*,0.581µM*
ClC1=C(Cl)C2(Cl)C3C4CC(C5OC45)C3C1(Cl)C2(Cl)Cl (configuration not stated),-4.0%,11.7%,/,/,/,/
O=C1Nc2ccc(Cl)cc2C(c2ccccc2Cl)=NC1O (configuration not stated),4.7%,5.1%,/,/,/,/
Cc1ccc(NP(=O)(Oc2ccccc2F)Oc2ccccc2F)cc1C,?,?,-10.8%,i,-29.9%,?
COc1ccc(OC)c(C2C(C#N)=C(N)Oc3c2c(C)nn3-c2cccc(Cl)c2)c1 (configuration not stated),6.4%,?,?,23.1µM*,?,i
C[C@H]1CN([C@@H](C)CO)C(=O)c2cccc(NC(=O)c3ccc(-c4nccs4)cc3)c2O[C@@H]1CN(C)C(=O)Nc1cccc2ccccc12,-1.7%,-1.0%,-8.2%,i,-10.5%,i
COc1ccc(-n2c(O)c(/C(C)=N/Nc3ccccc3)c(=O)[nH]c2=O)cc1,-94.0%,14.5%,1.64µM*,i,1.84µM*,i
CN(C)CCCOc1nn(Cc2ccccc2)c2ccccc12,-3.8%,-28.3%,?,i,18.4µM*,?
COC(=O)C1=C(c2cc3ccccc3s2)C[C@@H]2CC[C@H]1N2C(=O)N1CCOCC1,?,?,9.2µM*,?,8.2µM*,i
Cc1c(C(=O)c2cccc3ccccc23)c2cccc3c2n1[C@H](CN1CCOCC1)CO3,?,?,14.6µM*,?,9.2µM*,?
OC(Cn1c2ccccc2c2ccccc21)C[n+]1cccc2ccccc21 (configuration not stated),1.1%,-0.3%,-7.5%[9.24 µM],?,20µM*,i
COC(=O)c1ccccc1C(=O)c1ccc(OCCN2CCCCC2)cc1,-6.1%,?,/,/,/,/
Brc1ccc2c(c1)CN(CC1CCCCC1)Cc1cnnn1-2,/,/,-22.5%,i,-27.8%,18.4µM*
C=C1Nc2ccccc2C(=O)N1c1ccccc1C,-5.8%,6.1%,/,/,/,/
C[C@]12CCC3C(CC[C@H]4CC(O)CC[C@]34C)C1CC/C2=N/NC(=O)c1ccncc1 (some centres not stated),12.0%,?,-24.5%,i,-1.1%,i
Cn1c(=O)oc2cc(S(=O)(=O)N3CCc4ccccc43)ccc21,-2.9%,?,-14.8%,?,?,?
CN(C)CCN(C(=O)c1ccc(S(=O)(=O)N2CCc3ccccc32)cc1)c1nc2ccc(F)cc2s1,?,4.8%,-1.6%,i,-2.2%,i
S=C(S)N1CCCC1,3.0%,?,-0.5%,i,2.6%,i
Clc1ccc(C[n+]2c(-c3ccccc3)cc(-c3ccccc3)cc2-c2ccccc2)cc1,5.2%,?,16.4µM*,10.3µM*,10.3µM*,i
Cc1cc(C)cc(N2C(=O)NC(=O)/C(=C\c3cccn3-c3ccccc3)C2=O)c1,?,?,-21.4%,?,?,18.4µM*
SMILES,SW480 rerep,MCF10A rerep,HT1080-NT tox,KB-3-1 tox,HT1080 IDH1KD tx,KB-V1 MDR tox
NC(Cc1ccc(F)cc1)c1csc(Nc2ccccn2)n1 (configuration not stated),/,/,?,i,23.1µM*,?
CCCCCCC(=O)c1c(O)n(-c2ccccc2OC)c(=O)[nH]c1=O (tested in a mixture with another compound),-15.2%,13.9%,6.5%,i,15.8%,?
Cc1ccc(-c2csc3ncnc(OCC(=O)NC(=O)NCc4ccco4)c23)cc1,14.7%,28.5%,?,i,?,i
CCOC(=O)c1c(N)n(Cc2ccco2)c2nc3ccccc3nc12,-3.2%,581.8%[0.0737 µM],-16.9%,i,-19.2%,i
COc1cccc(N2CCN(Cc3cccc(Cl)c3)CC2)c1,0.2%,?,3.5%,i,1.2%,i
COCC(C)OC(=O)c1c(N)n(Cc2ccco2)c2nc3ccccc3nc12 (configuration not stated),3.7%,0.5%,-2.9%,i,-11.9%,i
CCOc1ccc(-c2cc(C)[n+](CCc3ccc(OC)c(OC)c3)c(-c3ccc(OCC)cc3)c2)cc1,5.5%,14.3%,20.6µM*,5.8µM*,16.4µM*,i
C=CCN1CC[C@]23c4c5ccc(O)c4O[C@H]2[C@@H](O)C=C[C@H]3[C@H]1C5,-2.1%,10.2%,/,/,/,/
OC[C@@H](O)[C@H]1O[C@@H]2OC(C(Cl)(Cl)Cl)O[C@H]2[C@H]1O (some centres not stated),-4.1%,2.3%,/,/,/,/
C/C=C(\C)C(=O)N[C@@H](c1ccccc1)[C@@H](O)C(=O)O[C@H]1C[C@@]2(O)[C@@H](OC(=O)c3ccccc3)C3[C@](C)(C(=O)[C@H](OC(C)=O)C(=C1C)C2(C)C)[C@@H](O)C[C@H]1OC[C@@]31OC(C)=O (some centres not stated),1.16µM*,0.291µM*,?,?,?,i
COc1nc(C)nc(Cl)c1NC1=NCCN1,-31.5%,5.5%,?,i,0.4%,i
Clc1ccc(COC(Cn2ccnc2)c2ccc(Cl)cc2Cl)c(Cl)c1 (configuration not stated),?,11.6µM*,23.1µM*,i,?,?
C/C=C(\C)C(=O)N[C@@H](c1ccccc1)[C@@H](O)C(=O)O[C@H]1C[C@@]2(O)[C@@H](OC(=O)c3ccccc3)C3[C@](C)(C(=O)[C@H](O)C(=C1C)C2(C)C)[C@@H](O)C[C@H]1OC[C@@]31OC(C)=O (some centres not stated),8.2µM*,?,0.0411µM*,?,0.0058µM*,i
